Experiment [1] is described as follows: qHTS assay to identify small molecule agonists of the vitamin D receptor (VDR) signaling pathway - cell viability counter screen (AID 743224; active = well fitted curve in the direction sought with a large enough effect in the repeat runs; an effect the other way counts as inactive or inconclusive; note: series mostly up to about 63 µM; % is set by controls: 0 for no effect and ±100 for the full control effect; nearly all actives have a fitted effect of over 50% in size). The method, boiled down: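 CellTiter-Glo viability readout on VDR-bla cells, measured after 16 h of compound treatment at 37C in the same wells.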
The nature of experiment [2]: qHTS assay to identify small molecule antagonists of the vitamin D receptor (VDR) signaling pathway - cell viability counter screen (AID 743225; active = well fitted curve in the direction sought with a large enough effect in the repeat runs; an effect the other way counts as inactive or inconclusive; note: nearly all actives have a fitted effect of over 50% in size; note: potency is the fitted concentration of half-maximal effect; for viability change, negative = cytotoxic: % is set by controls: 0 for no effect and ±100 for the full control effect). The method, boiled down:
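Parallel cytotoxicity test: VDR-UAS-bla HEK 293T, 3 nM (final) 1-alpha,25-dihydroxyvitamin D3 with test compound, 16 h, 37C. Endpoint is CellTiter-Glo luminescence in the same wells.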

Experiment [3] can be described thus: qHTS assay to identify small molecule agonists of the NFkB signaling pathway - cell viability counter screen (AID 1159515). Note: nearly all actives have a fitted effect of over 55% in size. Note: potency is the fitted concentration of half-maximal effect. The method, boiled down: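 Tox21 library compounds were tested for cytotoxicity against NFkB-bla ME-180 cells during a 5 hr exposure at 37 C. CellTiter-Glo luminescence served as the viability read-out.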
A short description of experiment [4]: qHTS assay to identify small molecule agonists of the endoplasmic reticulum stress response signaling pathway (AID 1159516; active = well fitted activation curve with a large enough effect in the signal ratio in the repeat runs, not every such curve was filed as active; the % refers to the signal ratio; note: % is set by controls: 0 for no effect and ±100 for the full control effect). The method, boiled down:
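Fluorescence at 460 and 530 nm (405 nm excitation) reports beta-lactamase from an ER stress response element in HeLa cells treated 5 hr at 37 C.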

Experiment [5] is described as follows: qHTS assay to identify small molecule agonists of the endoplasmic reticulum stress response signaling pathway - cell viability counter screen (AID 1159517). Note: nearly all actives have a fitted effect of over 50% in size. Note: potency is the fitted concentration of half-maximal effect. The method, boiled down: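 In parallel with the ESRE reporter read, cytotoxicity was scored by CellTiter-Glo luminescence (30 min, room temperature) on HeLa ESRE-bla cells dosed for 5 hr.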
Experiment [6] in a line: qHTS assay to identify small molecule antagonists of the retinoid-related orphan receptor gamma (ROR-gamma) signaling pathway - cell viability counter screen (AID 1159520; active = well fitted curve in the direction sought with a large enough effect in the repeat runs; an effect the other way counts as inactive or inconclusive; note: % is set by controls: 0 for no effect and ±100 for the full control effect; nearly all actives have a fitted effect of over 50% in size). The method, boiled down: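 Tet-on ROR gamma CHO cells were given compounds for 2 hr, then doxycycline hyclate at 1 uM final, and incubated 16 hr at 37 C. Viability was measured as ATP content by CellTiter-Glo luminescence.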

The target of experiment [7] is Nuclear receptor ROR-gamma (Homo sapiens) (UniProt P51449). Briefly: qHTS assay to identify small molecule antagonists of the retinoid-related orphan receptor gamma (ROR-gamma) signaling pathway (AID 1159521; active = well fitted curve in the direction sought with a large enough effect in the repeat runs; an effect the other way counts as inactive or inconclusive; note: nearly all actives have a fitted effect of over 50% in size; note: potency is the fitted concentration of half-maximal effect;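 for activity change, negative = inhibition: CHO cells with doxycycline inducible ROR-gamma driving an RORE luciferase reporter; top concentration of the series differs between compounds; % is set by controls: 0 for no effect and ±100 for the full control effect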). The method, boiled down:
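Decreased RORE-driven luciferase luminescence indicates antagonism. Tet-on RORγ CHO cells received compound, then 1 uM final doxycycline 2 h later; signal read after 16 h incubation.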

Experiment [8] can be described thus: qHTS assay to identify small molecule agonists of the AP-1 signaling pathway - cell viability counter screen (AID 1159525). Note: nearly all actives have a fitted effect of over 55% in size. The method, boiled down:
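Same-well cytotoxicity counter screen of the Tox21 10K library in ME-180 cells. The readout is ATP-dependent luminescence after 5 h compound treatment. Data are normalised to DMSO and tetra n-octyl ammonium bromide controls.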

Experiment [9] in a line: qHTS assay to identify small molecule agonists of the AP-1 signaling pathway (AID 1159526). Note: % is set by controls: 0 for no effect and ±100 for the full control effect.
In experiment [10] the target is Retinoic acid receptor RXR-alpha (Homo sapiens) (UniProt P19793). The experiment can be described thus: qHTS assay to identify small molecule agonists of the RXR signaling pathway (AID 1159527). Note: nearly all actives have a fitted effect of over 35% in size. Note: potency is the fitted concentration of half-maximal effect. The method, boiled down: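 16 hr incubation of compound-treated RXR-alpha-UAS-bla HEK 293T cells (2% charcoal-stripped FBS, 37 C) preceded a 2 hr room-temperature LiveBLAzer FRET substrate step and blue/green fluorescence measurement.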
Sequence of Retinoic acid receptor RXR-alpha (Homo sapiens) (P19793 whole entry, looked up): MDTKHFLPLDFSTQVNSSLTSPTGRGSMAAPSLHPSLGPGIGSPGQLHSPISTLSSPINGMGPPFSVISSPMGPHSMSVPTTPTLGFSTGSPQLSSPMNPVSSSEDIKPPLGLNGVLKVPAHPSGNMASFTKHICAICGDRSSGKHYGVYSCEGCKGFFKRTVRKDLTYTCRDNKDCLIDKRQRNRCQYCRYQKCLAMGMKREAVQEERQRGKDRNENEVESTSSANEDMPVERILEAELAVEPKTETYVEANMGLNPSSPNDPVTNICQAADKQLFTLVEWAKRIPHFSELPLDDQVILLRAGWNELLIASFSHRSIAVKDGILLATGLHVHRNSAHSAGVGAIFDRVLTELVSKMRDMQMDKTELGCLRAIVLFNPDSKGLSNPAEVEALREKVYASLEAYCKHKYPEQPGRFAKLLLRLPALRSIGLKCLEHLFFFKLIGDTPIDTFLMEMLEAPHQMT

From PubChem BioAssay (Tox21) come the findings set out here.

Where “and” joins values, the source holds several entries; their conditions need not be identical. Equal entries are not always repeated. Inconclusive results are not listed. Some compounds were tested as several samples or in several runs, with calls that do not always agree. Calls of active or inactive are those of the source. Unless noted, calls come from the whole dose curve.

On to `Nc1c(Br)cc(Br)c2c1C(=O)c1ccccc1C2=O`, for which the Potency entry in experiment [1], in [2], in [3], in experiment [4] and in [5] was “inactive” in each case. Besides, the activity, negative = cytotoxicity in experiment [6] is -2.6% [at 19 µM] (inactive). Besides, in experiment [7], the activity change, negative = inhibition was 13.2% [at 19 µM] (inactive). The viability change, negative = cytotoxic in experiment [8] is 1.64% [at 15.8 µM] (inactive). In addition, the activation is 0.821% [at 15.8 µM] (inactive) in experiment [9] and 1.05% [at 15.8 µM] (inactive) in experiment [10].

Take `NC(=O)CF`: the Potency entry in experiment [2], in experiment [3], in experiment [4], in [5], in experiment [6] and in experiment [7] was “inactive” each time. Besides, the Potency entry in experiment [8], in experiment [9] and in [10] was “inactive” in each case.

For `CC(C)(C)NCC(O)c1ccccc1Cl` (configuration not stated), the Potency result in [1], in experiment [2], in experiment [3], in [4], in experiment [5] and in experiment [6] was “inactive” throughout. The Potency result in experiment [7], in experiment [8], in [9] and in experiment [10] was “inactive” each time.

With `CC1(C)CC(=O)CC(C)(C)N1[O]`, the Potency entry in [1], in experiment [2], in experiment [3], in [4], in experiment [5] and in [6] was “inactive” in each case. Further, the Potency result in experiment [7], in [8], in experiment [9] and in [10] was “inactive” in each case.

For `CN[C@@H](C)[C@H](O)c1ccccc1`, the Potency result in [1], in experiment [2], in [3], in [4], in [5] and in [6] was “inactive” each time. The Potency result in [7], in experiment [8], in experiment [9] and in experiment [10] was “inactive” throughout.

With `Cc1ncc(C[n+]2csc(CCO)c2C)c(N)n1`, the Potency entry in experiment [1], in experiment [2], in [3], in [4], in [5] and in experiment [6] was “inactive” each time. For the same compound, the Potency result in [7], in experiment [8] and in [9] was “inactive” in each case.

`CCCCCBr`: the Potency result in [1], in [2], in [3], in experiment [4], in [5] and in experiment [6] was “inactive” throughout. Further, the Potency result in experiment [7], in experiment [8], in experiment [9] and in [10] was “inactive” in each case.

With `O=[N+]([O-])O[C@H]1CO[C@H]2[C@@H]1OC[C@H]2O[N+](=O)[O-]`, the Potency result in experiment [2], in experiment [3], in experiment [4], in experiment [5], in experiment [6] and in [7] was “inactive” in each case. Besides, the Potency entry in experiment [8], in experiment [9] and in [10] was “inactive” each time.

As for `CN(C1CCCCC1)C1CCCCC1`, the Potency entry in [1], in experiment [2], in [3], in experiment [4], in [5] and in [6] was “inactive” each time. The Potency entry in [7], in [8], in experiment [9] and in experiment [10] was “inactive” each time.

Turning to `CCC(=O)O[C@@H]1C=C2CCC3C(CCC4(C)C3CC[C@@H]4OC(=O)CC)C2CC1` (some centres not stated), the Potency result in experiment [2], in experiment [3], in experiment [4], in experiment [5], in experiment [6] and in [7] was “inactive” in each case. Moreover, the Potency entry in [8], in [9] and in [10] was “inactive” each time.

With `CC(C)CCCCCCCOC(=O)c1ccccc1C(=O)OCCCCCCCC(C)C`, the Potency result in experiment [1], in [3], in [4], in experiment [5], in experiment [6] and in experiment [7] was “inactive” throughout. Further, the Potency result in [8] and in experiment [9] was “inactive” throughout.

As for `CC(Oc1cc(Cl)c(Cl)cc1Cl)C(=O)O` (configuration not stated), the Potency result in [1], in experiment [2], in experiment [3], in [4], in experiment [5] and in experiment [6] was “inactive” each time. In addition, the Potency result in experiment [7], in experiment [8], in experiment [9] and in [10] was “inactive” each time.

With `C[C@]12CC[C@H]3[C@@H](CCC4=CC(=O)CC[C@@H]43)[C@@H]1CC[C@@H]2OC(=O)CCc1ccccc1`, the Potency entry in experiment [1], in [2], in [3], in [4], in experiment [5] and in experiment [6] was “inactive” in each case. Also, the Potency entry in experiment [7], in experiment [8], in experiment [9] and in experiment [10] was “inactive” each time.

With `CC(C)c1ccc(OP(=O)(Oc2ccc(C(C)C)cc2)Oc2ccc(C(C)C)cc2)cc1`, the Potency entry in [1], in [4], in experiment [6], in experiment [8] and in [9] was “inactive” in each case. Also, the Potency was 30.9 µM (active) in experiment [3]; 9.77 µM (active) in experiment [5]; 27.5 µM (active) and 30.6 µM (active) in experiment [7].

Take `CC[N+]1(CCOC(=O)C(O)(c2ccccc2)c2ccccc2)CCCCC1`: the Potency result in experiment [2], in experiment [3], in [4], in experiment [5], in experiment [6] and in [7] was “inactive” in each case. The Potency result in experiment [8], in experiment [9] and in experiment [10] was “inactive” each time.

On to `CCOC(=O)C1OC1(C)c1ccccc1` (configuration not stated), for which the Potency result in experiment [2], in experiment [3], in experiment [4], in experiment [5], in experiment [6] and in experiment [7] was “inactive” in each case. Also, the Potency result in experiment [8] and in [9] was “inactive” in each case. The Potency in experiment [10] is 13.9 µM (active) and inactive.

As for `CCOC(C(=O)OCCN(C)C)(c1ccccc1)c1ccccc1`, the Potency result in experiment [1], in experiment [3], in [4], in experiment [5], in experiment [6] and in [7] was “inactive” each time. For the same compound, the Potency entry in experiment [8] and in experiment [9] was “inactive” throughout.

Regarding `COC1CC(=C(c2cccs2)c2cccs2)C[N+](C)(C)C1` (configuration not stated), the Potency result in experiment [2], in experiment [3], in experiment [4], in [5], in experiment [6] and in experiment [7] was “inactive” each time. Also, the Potency result in experiment [8], in [9] and in [10] was “inactive” throughout.

Turning to `CCC1CCC(=O)O1` (configuration not stated), the Potency entry in experiment [1], in [2], in [3], in experiment [4], in experiment [5] and in [6] was “inactive” each time. Also, the Potency entry in [7], in experiment [8], in experiment [9] and in experiment [10] was “inactive” each time.

Take `COc1ccc2c(c1OC)C(=O)O[C@H]2[C@@H]1c2cc3c(cc2CCN1C)OCO3`: the Potency entry in [2], in experiment [3], in experiment [4], in experiment [5], in experiment [6] and in experiment [7] was “inactive” throughout. In addition, the Potency entry in [8], in [9] and in [10] was “inactive” each time.

With `C[N+]1(CCC(C(N)=O)(c2ccccc2)c2ccccc2)CCCCC1`, the Potency entry in experiment [2], in experiment [3], in experiment [4], in experiment [5], in [6] and in experiment [7] was “inactive” each time. The Potency result in experiment [8], in experiment [9] and in experiment [10] was “inactive” each time.

For `CCOP(=S)(OCC)SCSc1cc(Cl)ccc1Cl`, the Potency entry in [1], in experiment [2], in [3], in [4], in [5] and in [6] was “inactive” in each case. Further, the Potency entry in [7], in [8] and in experiment [9] was “inactive” each time.

For the compound `c1ccc2c(c1)sc1ccccc12`, the Potency result in [2] is “inactive and 19 µM (active)”. The Potency result in experiment [3], in experiment [4], in experiment [5], in [6], in experiment [7] and in experiment [8] was “inactive” each time. Moreover, the Potency entry in experiment [9] and in experiment [10] was “inactive” each time.

Consider `Cc1cccc(C)c1NC1=NCCCS1`, for which the Potency result in experiment [1], in experiment [2], in experiment [3], in experiment [4], in experiment [5] and in experiment [6] was “inactive” throughout. In addition, the Potency result in experiment [7], in [8], in [9] and in experiment [10] was “inactive” throughout.

Consider `C[N+](C)(C)CC1CO1` (configuration not stated), for which the Potency result in experiment [2], in [3], in [4], in experiment [5], in [6] and in [7] was “inactive” in each case. Besides, the Potency entry in [8], in experiment [9] and in experiment [10] was “inactive” in each case.
